PubChem BioAssay AID1259421 (Broad Institute, 2018)
Where “and” joins values, the source holds several entries; their conditions need not be identical. Equal entries are not always repeated. Screen size: about 6,400 compounds; about 610 (9.5%) were called active. No stated cut-off is given here; in the data, active means activity change below about -70%; inconclusive means no clear call, values can overlap the other calls; inactive means above that. For the sample, actives were picked, then their nearest neighbours and some compounds at random. A structure can be active in one record and inactive in another.

Test: T. gondii ME49Luc in HeLa cells, luciferase assay, 72 h, no IFN-y (AID 1259421)
Details: stronger effect = lower value, concentration not given here

Structure (SMILES)	activity change, negative = inhibition
COc1ccnc(CS(=O)c2nc3ccc(OC(F)F)cc3[nH]2)c1OC (centres undefined)	26.3% (inactive) and 7.86% (inactive)
CCC(CC)C(c1ccc(Nc2nc3ccccc3s2)cc1)n1cncn1 (centres undefined)	4.5% (inactive)
O=C(/C=C\n1cnc(-c2cc(C(F)(F)F)cc(C(F)(F)F)c2)n1)N1CC(F)(F)C1	-81.3% (active)
C[C@]12OC(C[C@]1(O)CO)n1c3ccccc3c3c4c(c5c6ccccc6n2c5c31)CNC4=O	-87.7% (active)
C=C[C@@]1(C)CC(=O)[C@]2(O)[C@@]3(C)[C@@H](O)CCC(C)(C)[C@@H]3[C@H](O)[C@H](OC(=O)CCCN3CCN(C)CC3)[C@@]2(C)O1	-10.4% (inactive)
CCCCCN=c1ccn(Cc2ccccc2)c2ccccc12	-3.35% (inactive)
CCCCCCCCCCCCCCCC(=O)OC(C)C	3.86% (inactive)
COC(=O)[C@H](Cc1cccc(C(=N)N)c1)[C@@H](C)NC(=O)c1ccc(-c2cc[n+]([O-])cc2)cc1	-6.72% (inactive)
CC(C)C1CCC(C(=O)N[C@@H](Cc2ccccc2)C(=O)O)CC1 (some centres undefined)	-3.8% (inactive)
CNC(=O)c1cc(COc2nnc(Nc3ccc(Cl)cc3)c3ccoc23)ccn1	-9.12% (inactive)
O=C(NCC(=O)N1CC[C@H](NC2CCC(O)(c3ccc(-c4ncccn4)cn3)CC2)C1)c1cccc(C(F)(F)F)c1 (some centres undefined)	13.2% (inactive)
O=S(=O)(c1ccccc1)c1cnc2c(N3CCNCC3)cccc2c1	8.53% (inactive)
CCCN(CCC)C(=O)C(CCC(=O)O)NC(=O)c1ccccc1 (centres undefined)	-0.127% (inactive) and 11.8% (inactive)
C1=C/COCc2cc(ccc2OCCN2CCCC2)Nc2nccc(n2)-c2cccc(c2)COC/1	-80.3% (active)
COc1cc(N)c(Cl)cc1C(=O)N[C@@H]1CCN(CCCOc2ccc(F)cc2)C[C@@H]1OC	6.27% (inactive)
COc1ccc(S(=O)(=O)Nc2nnc(CC(C)C)s2)cc1	16.5% (inactive)
COc1ccccc1N1CCN(CCCCNC(=O)c2ccc3ccccc3c2)CC1	-12.8% (inactive)
Cc1cc(-c2cc(OC(=O)c3ccccc3)ccc2Cl)cc2nnc(Nc3ccc(OCCN4CCCC4)cc3)nc12	7.81% (inactive)
C#C[C@]1(O)CCC2C3CCc4cc(O)ccc4C3CC[C@@]21C (some centres undefined)	-81.3% (active)
Cn1cc(CNCC2CCN(c3ncc(C(=O)NO)cn3)CC2)c2ccccc21	-88.1% (active)
CC1(C)CC(=O)C(C2C3=C(CC(C)(C)CC3=O)Oc3ccccc32)C(=O)C1 (centres undefined)	4.42% (inactive) and -1.95% (inactive)
CC12CCC3C(CCC4CC(O)CCC43C)C1CC=C2c1ccccc1 (centres undefined)	6.05% (inactive)
CN(C)C(=S)SC(=S)N(C)C	39.1% (inactive)
N#Cc1cc(I)c(O)c([N+](=O)[O-])c1	10.2% (inactive)
C=CC(=O)Nc1ccc(Cl)cc1	16.9% (inactive)

Structure (SMILES)	activity change, negative = inhibition
CC(=O)O[C@@H]1CC2C(C)(C)[C@H](O)CC[C@]2(C)C2CC[C@@]3(C)[C@H](c4ccoc4)OC(=O)C4OC43[C@@]21C (some centres undefined)	14.1% (inactive)
CC(=O)C(C#N)C(=O)Nc1cc(Br)ccc1Br (centres undefined)	-2.2% (inactive) and 12.8% (inactive)
COc1ccccc1OC(=O)C(C)c1ccc(CC(C)C)cc1 (centres undefined)	-39.2% (inactive)
COc1ccccc1Oc1c(NS(=O)(=O)c2ccc(C)cn2)nc(-c2ccncc2)nc1OC	7.32% (inactive)
CC(C)O.CC(C)O.CC(C)O.[In]	12.3% (inactive)
COc1cc2c(cc1OC)CC(=O)N(CCCN(C)C[C@@H]1Cc3cc(OC)c(OC)cc31)CC2	13.9% (inactive)
Cc1cccc(C)c1NC(=O)/N=C1/CCCN1C	6.63% (inactive)
CC(=O)O[C@H]1C(=O)[C@@]2(C)C([C@H](OC(=O)c3ccccc3)[C@]3(O)C[C@H](OC(=O)[C@H](O)[C@@H](NC(=O)c4ccccc4)c4ccccc4)C(C)=C1C3(C)C)[C@]1(OC(C)=O)CO[C@@H]1C[C@@H]2O (some centres undefined)	-86.6% (active) and -77.4% (active)
O=P(O)(O)OC(CO)CO	38% (inactive)
c1ccc(Oc2cccnc2)cc1	5.26% (inactive)
CN1c2ccccc2C(=O)N2CCc3c([nH]c4ccccc34)C21 (centres undefined)	-71.6% (active)
COc1cc(NC(=O)c2ccccn2)ccc1Cl	132% (inactive)
CS(=O)(=O)NC(=O)CCC/C=C\C[C@H]1C(=O)C[C@@H](O)[C@@H]1/C=C/[C@@H](O)COc1ccccc1	0.217% (inactive)
CCC(=O)Nc1cccc(Oc2nc(Nc3ccc(N4CCN(C)CC4)cc3OC)ncc2Cl)c1	7.36% (inactive)
Fc1ccc2c(CCNCc3cccc(OCC(F)(F)C(F)F)c3)c[nH]c2c1	38.3% (inactive)
COc1cc2c(cc1O)CC[C@@H]1[C@@H]2CC[C@]2(C)[C@@H](O)CC[C@@H]12	-44.5% (inactive)
CC(=O)c1cnc2ccc(-c3cc(Cl)c(O)c(Cl)c3)nc2c1NC1CCC(CN(C)C)CC1 (centres undefined)	-87.5% (active)
CCc1cc(-c2n[nH]c(C)c2-c2ccc3c(c2)OCCO3)c(O)cc1O	-16.3% (inactive)
CCn1c(=O)n(C2=C(CO)CN(CC3CCCCCCC3)CC2)c2ccccc21	12.4% (inactive) and -0.696% (inactive)
CCCCC(C=O)NC(=O)C(CC(C)C)NC(=O)OCc1ccccc1 (centres undefined)	10.2% (inactive)
Cc1cc(C)cc(C(=O)N(C)[C@H](Cc2ccc(-c3ccccc3)cc2)C(=O)N[C@@H](Cc2c[nH]c3ccccc23)C(=O)O)c1	13% (inactive)
CC(=O)O[C@@]12CO[C@@H]1C[C@H](O)[C@@]1(C)C(=O)[C@H](O)C3=C(C)[C@@H](OC(=O)[C@H](O)[C@@H](NC(=O)OC(C)(C)C)c4ccccc4)C[C@@](O)([C@@H](OC(=O)c4ccccc4)[C@H]21)C3(C)C	-73.3% (active) and -80.3% (active)
CC(=O)SCCC(=O)N1C(C)CCCC1C(=O)O (centres undefined)	20.2% (inactive)
CC(C)C(=O)OC[C@@]1(N=[N+]=[N-])O[C@@H](n2ccc(N)nc2=O)[C@H](OC(=O)C(C)C)[C@@H]1OC(=O)C(C)C	6.96% (inactive)
CCC[N+]12C3C[C@H](C4C(O)[C@]5(C[C@@H]41)c1ccccc1N(C)[C@@H]35)[C@H](CC)[C@H]2O (some centres undefined)	10.9% (inactive)

Structure (SMILES)	activity change, negative = inhibition
CN=C(NC#N)NCCSCc1csc(N=C(N)N)n1	21.3% (inactive) and 9.18% (inactive)
O=C(O)C1[O][Sb]2([O][Sb]34[O]C(C(=O)O)C([O]3)C(C(O)CO)[O]4)[O]C(C(O)CO)C1[O]2 (centres undefined)	-75.8% (active)
C[C@]12CC[C@H](O)CC1=CCC1C2CC[C@]2(C)C(n3cnc4ccccc43)=CCC12 (some centres undefined)	-67.5% (inactive)
COc1ccc(-c2cc(=O)c3c(O)c(OC)c(O[C@H]4O[C@H](CO[C@@H]5O[C@@H](C)[C@H](O)[C@@H](O)[C@H]5O)[C@@H](O)[C@H](O)[C@H]4O)cc3o2)cc1	15.1% (inactive)
Brc1cc2c(cc1[C@H]1Nc3ccccc3[C@H]3C=CC[C@H]31)OCO2 (racemic)	11.8% (inactive)
Cc1cc(Oc2ccc3nc(COc4ccc(CC5SC(=O)NC5=O)cc4)n(C)c3c2)cc(C)c1N (centres undefined)	12.3% (inactive)
CC(=O)OCCN1C(=O)c2c(C)nc3ccc(S(=O)(=O)N4CCOCC4)cc3c2C1=O	-1.17% (inactive)
Clc1ccc(CSC(Cn2ccnc2)c2ccc(Cl)cc2Cl)cc1 (centres undefined)	-80.3% (active) and -86.4% (active)
Nc1[nH]c(=O)ncc1F	8.39% (inactive) and -90.4% (active)
CC1(C)SC2C(NC(=O)[C@H](NC(=O)N3CCNC3=O)c3ccccc3)C(=O)N2C1C(=O)O (some centres undefined)	33.6% (inactive)
COc1cccc(Nc2c(C(N)=O)cnc3c(C)cc(S(=O)(=O)c4cccc(C(=O)N(C)C)c4)cc23)c1	-9.54% (inactive)
CCCCNCC1COc2ccccc2O1 (centres undefined)	0.699% (inactive)
C[C@H]1[C@H](OC(=O)CCC(=O)O)O[C@@H]2O[C@@]3(C)CC[C@H]4[C@H](C)CC[C@@H]1[C@@]24OO3	-80.6% (active)
CCCCCCCCCCCCCCCC(=O)OC[C@H](NC(=O)C(Cl)Cl)[C@H](O)c1ccc([N+](=O)[O-])cc1	7.24% (inactive) and 16.1% (inactive)
Cn1c(C#N)ccc1-c1ccc2c(c1)C(C)(C)OC(=S)N2	-80.3% (active)
O=C1NCCc2[nH]c(-c3ccncc3)cc21	-75.8% (active)
O=C(NC(Cc1c[nH]c2ccccc12)C(=O)O)c1ccc(Cl)cc1 (centres undefined)	4.2% (inactive)
CC(C)Cc1sc(N)nc1-c1ccc(P(=O)(O)O)o1	7.23% (inactive)
Cc1c(N(C)C)c(=O)n(-c2ccccc2)n1C	13% (inactive)
CCCSc1nc(N[C@@H]2C[C@@H]2c2ccc(F)c(F)c2)c2nnn([C@@H]3C[C@H](OCCO)[C@H](O)[C@H]3O)c2n1	5.35% (inactive)
CN1CCc2c(c3ccccc3n2Cc2ccc(C(=O)NO)cc2)C1	-47% (inactive)
COc1cc([C@@H]2c3cc4c(cc3C(OC3OC5COC(C)OC5C(O)C3O)C3OCC(=O)[C@@H]32)OCO4)cc(OC)c1O (some centres undefined)	-24.1% (inactive)
COc1ccc(S(=O)(=O)N2CCCN(S(=O)(=O)c3ccc(OC)c(OC)c3)CC2)cc1OC	0.269% (inactive)
COc1cc2c(cc1OC)C(c1ccc(N)cc1)=NNC(=O)C2	-18.7% (inactive) and 7.52% (inactive)
